Reference: PubChem BioAssay (NCI)
“And” between values parts separate entries of the source, which are not always exact repeats. Identical values can stand only once. About 83,000 compounds went through this panel and 20% of them were active in at least one assay; those are over-represented in the sample as a whole.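 How to read the values: 0–100, growth inhibition (40 = 60% inhibited); 0, no net growth; -100 to 0, cell death (-40 = 40% of starting cells died; -100 = all dead).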 The source made the active and inactive calls. The calls were made as follows: active = growth percent below 10; inactive = the rest.

These compounds were tested on MDA-MB-468 breast (assay: NCI-60 one-dose screen, 48 h (100 = growth as untreated, 0 = no growth, -100 = all killed)). Details: 10 µM unless noted.
For `COc1cc(/C=C2\COc3ccc(O)c(O)c3C2=O)cc(OC)c1`, the growth was -0.854% (active).
With `O=C(Nc1cccc(Cl)c1)Oc1c(Cl)c(Cl)c(Cl)c(Cl)c1Cl` the growth was 110% (inactive).
With `COc1cc(/C=C/C(=O)c2ccc(Nc3ncnc4cc(OC)c(OC)cc34)cc2)cc(OC)c1` the growth was 101% (inactive).
In the case of `Nc1n[nH]c2ccc([C@@H]3Nc4ccc5[nH]ncc5c4[C@H]4C5C=CC(C5)[C@@H]34)cc12` (stereo not given in full), the growth is reported as -12.2% (active).
With `O=C(Cc1cccc2ccccc12)N/N=C/c1ccc2c(c1)CCC2` the growth was 72.3% (inactive).
In the case of `CCN(CC)CCCNc1cc(OC)c(OC)c2cccnc12`, the growth is reported as 90.5% (inactive).
With `C=C(C)[C@H]1CC/C(C)=C/CC[C@]2(C)O[C@H]2CC/C(COC(C)=O)=C\C1=O` the growth was 115% (inactive).
For `CN1CCN(c2ccc3c(C(N)=O)c(NC(=O)c4ccc(C(C)(C)C)cc4)sc3c2)CC1`, the growth was 90.7% (inactive).
`CN1CCN(CCCN2c3ccccc3Sc3ccc(Cl)cc32)CC1` was tested, and the growth was -0.133% (active) and 70.8% (inactive).
In the case of `CCOC(=O)CNS(=O)(=O)CC(=O)c1ccccc1`, the growth is reported as 54.1% (inactive).
In the case of `COCCOc1cc2ncnc(N3CCN(c4ncc(S(=O)(=O)N5CCCCC5)cn4)CC3)c2cc1OCCOC`, the growth is reported as 75.3% (inactive).
In the case of `CCNC(=O)Oc1ccc(/C(=C(/C)Cc2ccc(OC)cc2)c2ccc(OCCN3CCCCCC3)cc2)cc1`, the growth is reported as 51.8% (inactive).
`COc1ccc(-c2nn(C(=O)c3cc(OC)c(OC)c(OC)c3)c3cc(N)ccc23)cc1` was tested, and the growth was -1.08% (active).
With `O=C1OC(c2ccccc2)=N/C1=C\c1ccc([N+](=O)[O-])cc1` the growth was 94.6% (inactive).
With `C[C@@H]1CCCCCCCCC[C@H](O)C(=O)C[C@@H](SC[C@@H](O)C(=O)O)C(=O)O1` the growth was 104% (inactive).
`COc1ccc(CNC(=O)[C@H](O)[C@@H](N)Cc2ccccc2)cc1` was tested, and the growth was 106% (inactive).
With `CC(=O)C(CO)C(=O)Nc1ccccc1` (stereo not given) the growth was 104% (inactive).
In the case of `O=[N+]([O-])c1ccc(-c2nc(Cl)c3c(n2)CCCC3)o1`, the growth is reported as 54.1% (inactive).
`O=C(O)CC1CCN(c2ccc3nnc(Cl)n3n2)CC1` was tested, and the growth was 101% (inactive).
For `CC(CO)(CO)C(=O)O`, the growth was 99.9% (inactive).
With `CCN(CC)c1ccc(/C=N/NC(=O)c2ccc(Nc3ccnc(C(F)(F)F)c3)cc2)c(O)c1` the growth was 8.37% (active).
`COCCOc1ccc(-c2nc3ccc(-c4nc5ccc(N6CCN(C)CC6)cc5[nH]4)cc3[nH]2)cc1` was tested, and the growth was -22.5% (active).
With `CCNC(=O)N1CCc2cc(OC)c(OCCc3ccc(OC)c(N)c3)cc2C1c1ccc(C)cc1C` (stereo not given) the growth was -0.144% (active).
`O=C(O)c1ccc(-n2cc(CNc3ccc(Cl)cc3)c(-c3ccc(F)cc3)n2)cc1` was tested, and the growth was 106% (inactive).
`Cc1nc2c(=O)[nH]c(SCC(=O)Nc3cccc(F)c3)nc2[nH]c1=O` was tested, and the growth was 98.9% (inactive).
With `[Cl][Ru].c1ccc(-c2cccc(-c3ccccn3)n2)nc1.c1ccc(-c2ccnc3c2ccc2c(-c4ccccc4)ccnc23)cc1` the growth was -21.4% (active).
For `COC1/C=C/OC2(C)Oc3c(C)c(O)c4c(O)c(c(/C=N/N(c5ccccc5)c5ccccc5)c(O)c4c3C2=O)NC(=O)C(C)=C/C=C/C(C)C(O)C(C)C(O)C(C)C(OC(C)=O)C1C` (stereo not given), the growth was -44.7% (active).
With `Cc1cc(C(=O)O)c(C)cc1C(=O)O` the growth was 96.6% (inactive).
`CC(=O)c1c(OCC#N)ccc2c(C)cc(=O)oc12` was tested, and the growth was 93.2% (inactive).
In the case of `O=S(=O)(NCCNc1nccc(-c2c(-c3cccc(F)c3)nc3sccn23)n1)c1ccc(Br)cc1`, the growth is reported as 78.3% (inactive).
With `CCc1c2c(nc3ccc(OC(=O)N4CCC(N5CCCCC5)CC4)cc13)-c1cc3c(c(=O)n1C2)COC(=O)[C@]3(O)CC` the growth was -31.2% (active).
For `Cn1c(C(N)=O)cc2c1-c1nc(NC3CCCCC3)ncc1CCC2`, the growth was 93.7% (inactive).
For `COc1ccc(-c2nn(-c3cccc(Cl)c3)cc2-c2c(C#N)c(N)n(N)c(=O)c2C#N)cc1`, the growth was 56.1% (inactive).
`CC(C)(C)CC(C)(C)n1nnnc1C(Nc1ccccc1)c1cc2cccc3ccc4cccc1c4c32` (stereo not given) was tested, and the growth was 86.5% (inactive).
In the case of `COc1cc(CNS(=O)(=O)c2ccc(C)cc2)ccc1OCc1cn(-c2ccc(F)cc2)nn1`, the growth is reported as 62.3% (inactive).
`CC1(/C=C/c2ccc(-c3ccccc3)cc2)CCn2cnc3ncnc(c32)N1O` (stereo not given) was tested, and the growth was -5.41% (active).
With `COc1cc2oc(-c3cccc(NC(=O)Nc4ccc5c(c4)OCO5)c3)cc(=O)c2c(OC)c1OC` the growth was 75.2% (inactive).
With `CCCN(CCC)c1ccc(/C=C/c2ccc3cc(OCC)ccc3n2)cc1` the growth was 74.1% (inactive).
`c1ccc2c(NCCCN3CCN(CCCNc4c5ccccc5nc5ccccc45)CC3)c3ccccc3nc2c1` was tested, and the growth was -73.2% [100 µM] (active).
In the case of `N#C/C(=C\c1ccc(-c2ccc(Br)cc2)o1)c1nc(-c2cccs2)cs1`, the growth is reported as 6.37% (active).
